Legend:
Test in all cases: thermal shift delta Tm vs DMSO control; higher = stronger stabilization (binding)
Details in all cases: 12.5 µM; protein concentration 2 µM
[1] = compound: C/C(O)=C(\C#N)C(=O)Nc1cc(Br)ccc1Br
Summary of the method: (§1)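 Purified, E. coli-expressed rice kinase domain constructs were tested by differential scanning fluorimetry in 96-well plates: 19.5 μl of 2 μM kinase in 100 mM potassium phosphate pH 7.5, 150 mM NaCl, 10% glycerol, 5 × SYPRO Orange, plus compound in DMSO. Fluorescence was read from 25°C to 95°C at 0.05°C/s. Melting temperatures came from Boltzmann fits, and the shift is the triplicate mean relative to protein with DMSO alone.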

[2] = compound: CC(C)(C)c1cc(C=C(C#N)C#N)cc(Br)c1O
Summary of the method: as §1

Tyrphostin 9 = compound: CC(C)(C)c1cc(C=C(C#N)C#N)cc(C(C)(C)C)c1O [Tyrphostin 9]
Summary of the method: as §1

Aurora A Inhibitor I = compound: CCN1CCN(C(=O)Cc2ccc(Nc3ncc(F)c(Nc4ccc(C(=O)Nc5ccccc5Cl)cc4)n3)cc2)CC1 [Aurora A Inhibitor I]
Summary of the method: as §1

Picropodophyllin (PPP) = compound: COc1cc([C@@H]2c3cc4c(cc3[C@H](O)[C@H]3COC(=O)[C@@H]23)OCO4)cc(OC)c1OC [Picropodophyllin (PPP)]
Summary of the method: as §1

Anisomycin = compound: COc1ccc(C[C@H]2NC[C@H](O)[C@H]2OC(C)=O)cc1 [Anisomycin]
Summary of the method: as §1

[3] = compound: COc1ccc(N(C(=O)Oc2c(C)cccc2C)c2ccnc(Nc3ccc(N4CCN(C)CC4)cc3)n2)c(OC)c1
Summary of the method: as §1

[4] = compound: COc1ccc2c(c1)/C(=C/c1cnc[nH]1)C(=O)N2
Summary of the method: as §1

[5] = compound: Cc1ccccc1-n1c(Cn2ncc3c(N)ncnc32)nc2cccc(C)c2c1=O
Summary of the method: as §1

[6] = compound: O=c1[nH]c2ccc(Cl)cc2c(N[C@@H]2CN3CCC2CC3)c1-c1nc2ccccc2[nH]1
Summary of the method: as §1

[7] = compound: Cn1cc(C2=C(c3cn(C4CCN(Cc5ccccn5)CC4)c4ccccc34)C(=O)NC2=O)c2ccccc21
Summary of the method: as §1

LOC_OS06G16330-cb003, sequence (as listed by the source): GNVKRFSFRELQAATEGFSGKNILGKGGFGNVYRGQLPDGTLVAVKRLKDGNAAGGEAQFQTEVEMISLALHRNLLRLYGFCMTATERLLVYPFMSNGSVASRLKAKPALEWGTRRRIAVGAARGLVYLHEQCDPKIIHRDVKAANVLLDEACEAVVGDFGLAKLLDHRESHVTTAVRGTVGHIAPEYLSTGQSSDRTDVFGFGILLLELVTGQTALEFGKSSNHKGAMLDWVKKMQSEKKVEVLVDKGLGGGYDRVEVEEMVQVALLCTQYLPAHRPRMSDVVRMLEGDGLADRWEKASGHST
LOC_OS04G41100-cb001, sequence (as listed by the source): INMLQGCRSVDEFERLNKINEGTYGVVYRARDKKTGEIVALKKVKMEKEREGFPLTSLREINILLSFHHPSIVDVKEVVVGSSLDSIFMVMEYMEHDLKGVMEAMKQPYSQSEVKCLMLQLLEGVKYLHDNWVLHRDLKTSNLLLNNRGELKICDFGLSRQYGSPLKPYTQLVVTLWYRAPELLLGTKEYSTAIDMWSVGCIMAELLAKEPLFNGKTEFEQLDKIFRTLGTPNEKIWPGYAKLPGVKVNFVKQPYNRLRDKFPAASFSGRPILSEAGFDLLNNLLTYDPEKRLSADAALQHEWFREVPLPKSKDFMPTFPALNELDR
LOC_OS06G22820-cb001, sequence (as listed by the source): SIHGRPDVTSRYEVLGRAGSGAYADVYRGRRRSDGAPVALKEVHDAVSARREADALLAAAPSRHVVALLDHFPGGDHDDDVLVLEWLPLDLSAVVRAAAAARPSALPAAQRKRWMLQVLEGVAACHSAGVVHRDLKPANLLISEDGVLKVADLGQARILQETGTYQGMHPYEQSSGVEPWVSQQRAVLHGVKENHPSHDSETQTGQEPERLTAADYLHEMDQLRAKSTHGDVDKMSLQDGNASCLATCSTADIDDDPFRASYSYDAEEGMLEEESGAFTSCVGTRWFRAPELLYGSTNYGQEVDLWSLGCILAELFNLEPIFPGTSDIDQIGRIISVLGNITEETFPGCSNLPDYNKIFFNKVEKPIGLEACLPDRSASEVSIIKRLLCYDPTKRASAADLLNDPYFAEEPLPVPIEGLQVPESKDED
LOC_OS01G52050-cb004, sequence (as listed by the source): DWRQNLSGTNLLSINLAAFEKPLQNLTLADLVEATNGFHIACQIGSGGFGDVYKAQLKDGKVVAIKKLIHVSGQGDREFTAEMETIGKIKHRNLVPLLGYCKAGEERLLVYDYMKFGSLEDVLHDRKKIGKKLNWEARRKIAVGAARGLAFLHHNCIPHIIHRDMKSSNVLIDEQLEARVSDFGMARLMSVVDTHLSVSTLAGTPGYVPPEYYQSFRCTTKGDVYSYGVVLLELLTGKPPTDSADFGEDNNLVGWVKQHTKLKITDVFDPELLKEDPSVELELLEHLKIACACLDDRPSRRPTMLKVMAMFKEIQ

Row | Target | thermal shift delta Tm [1] | thermal shift delta Tm [2] | thermal shift delta Tm (Tyrphostin 9) | thermal shift delta Tm (Aurora A Inhibitor I) | thermal shift delta Tm (Picropodophyllin (PPP)) | thermal shift delta Tm (Anisomycin) | thermal shift delta Tm [3] | thermal shift delta Tm [4] | thermal shift delta Tm [5] | thermal shift delta Tm [6] | thermal shift delta Tm [7]
1 | LOC_OS01G48390-cb002 | 0.77 °C | 0.72 °C | 2.01 °C | 4.11 °C | 0.19 °C | 0.33 °C | -0.27 °C | 1.32 °C | 0.11 °C | 1.21 °C | 
2 | LOC_OS01G13800-cb001 | 0.83 °C | 2.05 °C | 1.92 °C | 0.32 °C | -0.49 °C | 0.17 °C | 0.12 °C | 0.49 °C | 0.06 °C | -0.04 °C | 
3 | LOC_OS01G60330-cb001 | 1.6 °C | 1.56 °C | 4.55 °C | 12.3 °C | 0.72 °C | 0.77 °C | 1.23 °C | 4.72 °C | -0.01 °C | 10.8 °C | 
4 | LOC_OS02G54510-cb004 | 0.42 °C | 0.85 °C | 0.47 °C | 1.31 °C | 0.14 °C | 0.56 °C | 0.56 °C | 0.44 °C | 0.08 °C | 1.44 °C | 0.65 °C
5 | LOC_OS03G50450-cb001 | 1.25 °C | 0.89 °C | 1.36 °C | 6.04 °C | 0.03 °C | 0.61 °C | 0.76 °C | 1.49 °C | 0.18 °C | 2.51 °C | 0.07 °C
6 | LOC_OS05G07850-cb002 | 1.58 °C | 4.65 °C | 0.08 °C | 12.2 °C | -0.91 °C | 0.21 °C | 7.34 °C | 8.01 °C | -0.57 °C | 8.76 °C | 2.26 °C
7 | LOC_OS01G02750-cb003 | 1.62 °C | 1.02 °C | 6.7 °C | 0.26 °C | 0.88 °C | 0.6 °C | 0.82 °C | 2.97 °C | 0.47 °C | 4.52 °C | -0.47 °C
8 | LOC_OS07G07230-cb001 | 0.39 °C | 1.24 °C | 0.49 °C | 0.3 °C | 0.63 °C | 0.94 °C | 0.5 °C | -0.03 °C | 0.41 °C | 0.14 °C | 0.68 °C
9 | LOC_OS02G17970-cb001 | 1.08 °C | 2.06 °C | 3.2 °C | 0.33 °C | 0.61 °C | 0.2 °C | 0.79 °C | 0.72 °C | -0.06 °C | 0.93 °C | 
10 | LOC_OS01G21960-cb002 | 1.38 °C | 1.5 °C | 4.31 °C | 2.25 °C | 0.41 °C | 0.52 °C | 0.61 °C | 1.85 °C | 0.03 °C | 3.76 °C | 
11 | LOC_OS01G01410-cb001 | 0.85 °C | 0.56 °C | 3.01 °C | 2.6 °C | -0.11 °C | 0.63 °C | 0.04 °C | 2.18 °C | 0.73 °C | 3.66 °C | 
12 | LOC_OS01G51400-cb002 | 0.56 °C | 0.64 °C | 1.62 °C | -0.05 °C | -0.01 °C | 0.24 °C | 0.03 °C | 0.84 °C | 0.24 °C | 0.3 °C | 
13 | LOC_OS06G22820-cb001 | 0.73 °C | 1.01 °C | 1.56 °C | -0.07 °C | 0.27 °C | 0.57 °C | 0.55 °C | 0.55 °C | 0.41 °C | 0.64 °C | 1 °C
14 | LOC_OS02G08530-cb003 | 1.36 °C | 1.36 °C | 2.26 °C | 2.48 °C | 0.6 °C | 1.28 °C | 0.72 °C | 2.97 °C | 0.37 °C | 5.48 °C | 0.99 °C
15 | LOC_OS03G50810-cb003 | 0.73 °C | 0.71 °C | 0.82 °C | 3.94 °C | 0.16 °C | 0.59 °C | 0.9 °C | 3.03 °C | 0.23 °C | 5.29 °C | 1.38 °C
16 | LOC_OS01G10900-cb004 | 1.47 °C | -0.04 °C | 3.61 °C | 0.91 °C | 0.63 °C | 0.16 °C | 0.15 °C | 1.02 °C | 0.1 °C | 0.03 °C | 
17 | LOC_OS05G43570-cb004 | 0.83 °C | 0.83 °C | 1.46 °C | 1.76 °C | -0.21 °C | 0.46 °C | 0.38 °C | 0.79 °C | 0.31 °C | 1.44 °C | 1 °C
18 | LOC_OS02G45750-cb003 | 1.66 °C | -0.03 °C | 0.99 °C | 3.48 °C | 0.36 °C | 1.18 °C | 2.08 °C | 7.07 °C | -0.14 °C | 11.3 °C | 0.32 °C
19 | LOC_OS05G16824-cb004 | 2.14 °C | -1.4 °C | -0.97 °C | 7.48 °C | -3.09 °C | -4.31 °C | 1.29 °C | 8.5 °C | -1.77 °C | 15.4 °C | 2.01 °C
20 | LOC_OS01G52050-cb004 | 0.91 °C | 2.42 °C | 3.34 °C | 1.73 °C | -0.26 °C | 0.12 °C | -0.12 °C | 4.67 °C | -0.06 °C | 9.73 °C | 

Row | Target | thermal shift delta Tm [1] | thermal shift delta Tm [2] | thermal shift delta Tm (Tyrphostin 9) | thermal shift delta Tm (Aurora A Inhibitor I) | thermal shift delta Tm (Picropodophyllin (PPP)) | thermal shift delta Tm (Anisomycin) | thermal shift delta Tm [3] | thermal shift delta Tm [4] | thermal shift delta Tm [5] | thermal shift delta Tm [6] | thermal shift delta Tm [7]
21 | LOC_OS01G39600-cb002 | 0.11 °C | 3.42 °C |  | 3.74 °C | -0.4 °C | -0.07 °C | -0.58 °C | 2.01 °C | 0.35 °C | 6.61 °C | 
22 | LOC_OS05G30820-cb001 | 0.57 °C | 1.27 °C | 0.84 °C | 1.39 °C | 0.41 °C | 0.89 °C | 0.33 °C | 0.99 °C | 0.5 °C | 0.98 °C | 0.82 °C
23 | LOC_OS01G63280-cb003 | 0.5 °C | 0.9 °C | 2.28 °C | 0.22 °C | -0.03 °C | 0.15 °C | 0.38 °C | 4.22 °C | -0.3 °C | 0.81 °C | 
24 | LOC_OS07G06570-cb004 | 0.21 °C | 0.05 °C | 2.9 °C | 0.63 °C | 1.02 °C | 1 °C | 1.01 °C | 0.08 °C | 1.12 °C | 0.51 °C | 
25 | LOC_OS03G12390-cb001 | 1.3 °C | 0.42 °C | 0.25 °C | 5.37 °C | -0.2 °C | -0.29 °C | 0.45 °C | 4.35 °C | -0.25 °C | 4.7 °C | 0.52 °C
26 | LOC_OS02G14120-cb001 | 0.47 °C | 0.92 °C | 3.24 °C | 8.23 °C | 0.5 °C | 0.58 °C | 0.02 °C | 4.75 °C | -0.47 °C | 7.91 °C | 
27 | LOC_OS01G14860-cb001 | 1.32 °C | 1.24 °C | 3.15 °C | 3.95 °C | 0.29 °C | -0.05 °C | 0.07 °C | 5.78 °C | -0.1 °C | 7.87 °C | 
28 | LOC_OS03G04050-cb001 | 0.96 °C | 0.99 °C | 0.99 °C | 0.02 °C | 0.1 °C | 0.72 °C | 0.67 °C | 0.53 °C | 0.27 °C | 0.52 °C | 0.69 °C
29 | LOC_OS01G60700-cb002 | 1.75 °C | 1.51 °C | 4.79 °C | 0.71 °C | 0.4 °C | 0.15 °C | 1.33 °C | 0.77 °C | 0.02 °C | 1.41 °C | 3.52 °C
30 | LOC_OS02G07810-cb001 | 1.72 °C | 2.07 °C | 2.29 °C | 0.45 °C | 0.15 °C | 0.03 °C | 0.73 °C | 0.97 °C | 0.6 °C | 1.44 °C | 
31 | LOC_OS04G57630-cb004 | 0.3 °C | 0.11 °C | -0.37 °C | 4.13 °C | 0.26 °C | 0.15 °C | 0.3 °C | 1.58 °C | -0.13 °C | 1.43 °C | -0.06 °C
32 | LOC_OS04G41100-cb001 | 0.64 °C | 0.96 °C | 1.09 °C | 1.62 °C | 0.3 °C | 0.43 °C | 0.13 °C | 3.1 °C | 0.39 °C | 2.42 °C | 1.42 °C
33 | LOC_OS06G16330-cb003 | 1.18 °C | 2.32 °C | 0.83 °C | 8.9 °C | 0.19 °C | -0.28 °C | -0.04 °C | 5.39 °C | -0.12 °C | 6.83 °C | 
34 | LOC_OS01G70970-cb002 | 0.43 °C | 0.94 °C | 2.45 °C | 4.68 °C | 0.24 °C | 0.31 °C | 0.31 °C | 4.78 °C | -0.01 °C | 5.08 °C | 
35 | LOC_OS01G67340-cb003 | 1.03 °C | 0.32 °C | -0.32 °C | 0.7 °C | 0.12 °C | 0.35 °C | 0.5 °C | 4.84 °C | -0.48 °C | 2.48 °C | 0 °C
36 | LOC_OS01G57100-cb003 | 1.78 °C | -0.11 °C | 6.29 °C | 1.79 °C | 0.44 °C | 1.09 °C | 1.54 °C | 1.34 °C | 0.63 °C | 3.28 °C | 
37 | LOC_OS03G27990-cb004 | 0.81 °C | 0.8 °C | 0.88 °C | 1.5 °C | 0.02 °C | 0.47 °C | 0.54 °C | 1.69 °C | -0.07 °C | 3.66 °C | 0.11 °C
38 | LOC_OS04G35114-cb001 | 1.21 °C | 0.3 °C | 0.89 °C | 3.75 °C | 0.21 °C | 0.57 °C | 1.64 °C | 6.97 °C | 0.13 °C | 5.95 °C | 1.31 °C
39 | LOC_OS05G28520-cb001 | 1.13 °C | 0.45 °C | 1.67 °C | 0.67 °C | 0.07 °C | 0.12 °C | 0.27 °C | 0.94 °C | -0.36 °C | 0.32 °C | 3.85 °C

From the supplement of paper PMC9694430
